# Source: PubChem BioAssay (NCATS)
# Inconclusive results are not listed. The source made the active and inactive calls. Calls come from the whole dose curve; as a rule, active = well fitted activation curve with a large enough effect; inconclusive = small, poorly fitted or top-dose-only effect, or another doubt; inactive = no such curve, though single readings can be large or run the other way.
# Target: Rap guanine nucleotide exchange factor 3 (Homo sapiens) (UniProt O95398)
# Assay: Counterscreen qHTS for agonist of cAMP-regulated guanine nucleotide exchange factor 3 (EPAC1) (AID 1645889); note: nearly all actives have a fitted effect of over 40% in size; for activation: % of control where 0% means no effect
# Conditions: EPAC1 Rap1B-BODIPY-GDP exchange, fluorescence; series mostly up to 154 µM
# Outline: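 Rap1B–BODIPY-GDP (250 nM) with 50 uM GDP; compounds pin-transferred to 9.74 nM–152 uM final (activator) or from 7.32 nM upwards (inhibitor). Fluorescence Ex/Em 480/540 nm read at 5 and 30 min, then after adding cAMP or buffer, at room temperature.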
# Potency is the fitted concentration of half-maximal effect.
SMILES,activation,Potency
COc1ccc(NS(=O)(=O)c2ccc(S(=O)(=O)N3CCCC3)cc2)cc1,24.5% [at 30.8 µM] (inactive),
c1ccc(CNc2c(-c3cccc(SC4CCCCC4)c3)nc3ccccn23)cc1,4.1% [at 30.8 µM] (inactive),
Cc1ccc(C2N(c3ccc(Cl)cc3)C(=O)N3CCCN23)cc1 (stereo not given),,inactive
CC1CN(c2nc(-c3ccccc3)nc3ccccc23)CC(C)O1 (stereo not given),21.3% [at 30.8 µM] (inactive),
COC(=O)c1ccc2nc(-c3ccc(F)cc3)c(CC3CCCCC3)n2c1,6.82% [at 30.8 µM] (inactive),
COCCN(CCOC)Cc1cc(=O)oc2cc(C)cc(C)c12,,inactive
COC(=O)c1ccc2nc(-c3ccc(OC)c(OC)c3)c(CC3CCCCC3)n2c1,,inactive
Cc1ccc(C2(c3noc(CN(C)Cc4ccccn4)n3)CCCC2)cc1,1.73% [at 30.8 µM] (inactive),
COc1ccccc1C1CC(=O)Oc2cc(C)c(Cl)c(C)c21 (stereo not given),15.1% [at 30.8 µM] (inactive),
O=C(Cc1c(F)cccc1Cl)Nc1ccc(S(=O)(=O)Nc2nccs2)cc1,17.6% [at 30.8 µM] (inactive),
O=C1[C@H]2CCC=C[C@H]2[C@H](c2ccccc2Br)N1Cc1ccccc1,,inactive
O=C(O)CCCN1C(=O)/C(=C/c2cn(-c3ccccc3)nc2-c2cccs2)SC1=S,,15.8 µM (active)
COC(=O)c1ccc2nc(-c3cccc(Br)c3)c(Cc3ccsc3)n2c1,17.8% [at 30.8 µM] (inactive),
COc1ccc(S(=O)(=O)Nc2ncccc2C)c2ccccc12,,inactive
Cc1ccc(-c2nn3cnnc3c3ccccc23)cc1C,5.84% [at 30.8 µM] (inactive),
COc1ccc(-c2noc(CN(C(=O)c3c(-c4ccccc4Cl)noc3C)C(C)C)n2)cc1,,inactive
CC1CN(c2nc3ccccc3cc2-c2ccccc2)CC(C)O1 (stereo not given),,inactive
Cc1ccc(C2N(c3cccc(Cl)c3)C(=O)N3CCCN23)cc1 (stereo not given),3.03% [at 30.8 µM] (inactive),
COc1ccc(N2C(=O)CSC2c2ccccc2F)c(OC)c1 (stereo not given),,inactive
COc1ccc(-c2ccc(CCC(=O)O)n2-c2ccc(Cl)cc2C)cc1,,inactive
COc1ccc2cc(S(=O)(=O)N3CCCC3)ccc2c1,13.3% [at 30.8 µM] (inactive),
CC(C)c1nc2cc(Cl)ccc2n(Cc2ccccc2)c1=O,,inactive
COC(=O)c1ccccc1C(=O)c1c(C)cc(C)cc1C,0.931% [at 30.8 µM] (inactive),
O=C(/C=C/c1cccc(Cl)c1Cl)OCC(=O)N1CCOCC1,,inactive
CCCNC(=O)c1ccc(N2CCC3(CC2)CC(c2ccccc2)=NO3)c(NC(=O)c2ccccc2)c1,,inactive
Cc1ccc(C2(c3noc(CN(C)CC4CCCCO4)n3)CCCC2)cc1 (stereo not given),-0.372% [at 30.8 µM] (inactive),
Cc1ccc(CN(Cc2ccco2)C(=O)c2ccco2)cc1,27.7% [at 30.8 µM] (inactive),
COc1ccc(C(=O)N(Cc2ccccc2)c2cccc(C)c2)cc1,,inactive
COC(=O)c1ccc2nc(C3CCCCC3)c(Cc3ccccc3)n2c1,9.29% [at 30.8 µM] (inactive),
Cc1cc(C)c(C(=O)c2ccccc2)c(C)c1,,inactive
